In PubChem BioAssay AID686978 (National Center for Advancing Translational Sciences (NCATS), 2013):
The campaign covered roughly 420,000 compounds. About 64,000 (15%) were called active. Roughly 27% stayed inconclusive and do not appear here. Calls come from the whole dose curve; as a rule, active = well fitted inhibition curve with a large enough effect; inconclusive = small, poorly fitted or top-dose-only effect; inactive = flat fitted curve, though single readings scatter. Only a sample is shown. A call without a number means that no potency is given here.

Assay: qHTS for Inhibitors of human tyrosyl-DNA phosphodiesterase 1 (TDP1): qHTS in cells in absence of CPT; note: nearly all actives have a fitted effect of over 55% in size
Conditions: DT40 Tdp1-/- hTDP1 cells, no CPT, ATP luminescence, 48 h; activity change, negative = growth inhibition: at 46.2 µM (top of the series)
How it was run: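 Readout: luminescence from CellTiter-Glo after 30 min in the dark at RT. Cells: DT40 Tdp1-/- with stable hTDP1, 400/well. Exposure: compounds alone, ≥48 hr, 37 °C.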
Potency is the fitted concentration of half-maximal effect.

| SMILES | Potency |
| --- | --- |
| O=c1[nH][nH]c(=O)c2cc(N3CCCC3)ccc12 | inactive |
| O=C(NCCCN1CCOCC1)c1cn(-c2ccccc2)nc1-c1ccc(F)cc1 | inactive |
| CCOP1(=O)C=C(C(C)(C)C)OC1c1ccc(F)cc1 (configuration not stated) | inactive |
| Cc1cc(C)c(NC(=O)Cn2c(SCC(=O)NCc3ccccc3)nc3ccccc32)c(C)c1 | 18.4 µM (active) |
| CCOC(CNC(=O)C1CCN(S(=O)(=O)c2ccc3nc4c(c(C(=O)O)c3c2)CC(C)CC4)CC1)OCC (configuration not stated) | inactive |
| CCc1ccc(OCC2c3cc(OC)c(OC)cc3CCN2C(C)=O)cc1 (configuration not stated) | 13 µM (active) |
| COc1cccc(-c2nc3n(n2)C(c2ccccc2Cl)C(C(N)=O)=C(C)N3)c1 (configuration not stated) | inactive |
| O=C(CCC(=O)OCC(F)(F)C(F)F)NCc1ccccc1 | inactive |
| O=C(Nc1cccnc1Oc1ncnc2cc(Cl)ccc12)c1ccc(F)cc1 | inactive |
| COc1ccc(-c2nc3ccccc3n2CCC(C)C)cc1OC | 25.9 µM (active) |
| O=C(CN1C(=O)NC2(CCCCCCC2)C1=O)NCc1ccc(F)cc1 | inactive |
| O=C(COc1ccc(Cl)cc1Cl)NCCCNC(=O)c1cnccn1 | inactive |
| CC/C(=N\NC(=O)c1c(C)nc2ccccn12)c1ccc(Cl)cc1 | inactive |
| CC(C)Cn1c(=O)c2ccccc2n2c(CCC(=O)N3CCN(c4cccc(Cl)c4)CC3)nnc12 | 7.31 µM (active) |
| Nc1nc(NC(=O)/C=C/c2ccccc2)nn1-c1ccccc1 | inactive |
| O=S(=O)(NC1CCCCC1N1CCC(O)CC1)c1ccc(Cl)cc1 (configuration not stated) | inactive |
| Cc1cccc(C(=O)Nc2nnc(S(=O)(=O)N3CCCCCC3)s2)c1 | inactive |
| Cc1cc(C)nc(/N=C2\NC(=O)CC(C(=O)O)N2c2ccc(Cl)cc2Cl)n1 (configuration not stated) | inactive |
| COc1ccc2c(c1)cc1n2CCN=C1NN | inactive |
| CCOc1cc(C=NNC(=O)CCCC(=O)NN=Cc2ccc(O)c(OCC)c2)ccc1O | inactive |
| CCc1nc2c(OCCC3CCCCC3)cccn2c1N(C)C(=O)c1ccco1 | 16.4 µM (active) |
| CCOC(=O)CNc1nc2ccccc2n2c(C)nnc12 | inactive |

| SMILES | Potency |
| --- | --- |
| CC1(C(=O)NCc2cccc3ccccc23)CCN1Cc1ccc(-c2ccccc2)o1 (configuration not stated) | 13 µM (active) |
| CCOC(=O)c1c(C)oc2cc(Br)c(OCC(N)=O)cc12 | inactive |
| N#CCCn1c(=O)c(-c2cc(F)cc(F)c2)nc2cnc(Oc3ccccc3)nc21 | inactive |
| Cc1sc2ncnc(SCC(=O)Nc3ccc(CN4CCCC4)cc3)c2c1C | inactive |
| Cc1ccnc(N)c1 | inactive |
| O=c1c2c(-c3ccccc3)ccnc2[nH]n1-c1ccccc1 | inactive |
| Nc1nc(SCc2ccc([N+](=O)[O-])cc2)c2ncn(C3OC(CO)C(O)C3O)c2n1 (configuration not stated) | inactive |
| O=C(CSc1ccc(-c2cccs2)nn1)Nc1ccccc1F | inactive |
| OC(COCCC12CC3CC(CC(C3)C1)C2)CN1CCCCC1 (configuration not stated) | 16.4 µM (active) |
| O=C(NNC(=O)c1cnccc1C(F)(F)F)c1ccc(Cl)cc1 | inactive |
| COc1c(F)c(F)c(C(=O)O)c(Nc2ccccc2C)c1F | inactive |
| Cc1ccc(NC(=O)c2sccc2C)cc1[N+](=O)[O-] | inactive |
| CCCc1nc2c(c(=O)c3ccccc3n2C)c(=O)n1C1CCCCCC1 | 16.4 µM (active) |
| CC1CC(C)CN(CC(=O)Nc2ccc(S(N)(=O)=O)cc2)C1 (configuration not stated) | inactive |
| COc1ccc(NC(=O)N(C)C[C@H]2Oc3ncc(C#C[C@@H](C)O)cc3C(=O)N([C@H](C)CO)C[C@H]2C)cc1 | inactive |
| CC(=O)NC12CC3CC(C1)CC(C(=O)N1CCN(C(=O)c4ccco4)CC1)(C3)C2 | inactive |
| CNC[C@H](CC1CCCCC1)NC[C@H](NCCC1CCCC1)[C@H](C)O | 20.6 µM (active) |
| COc1cc(C)c(Cl)cc1S(=O)(=O)n1ccnc1 | inactive |
| CCOc1ccccc1Nc1ccc2nonc2c1[N+](=O)[O-] | inactive |
| O=C(CN1CCSCC1)N/N=C/c1ccc(F)cc1F | inactive |
| CCOC(=O)C1CCCN(C(=O)c2ccc(C)c(F)c2)CC1 (configuration not stated) | inactive |
| Cc1ccc(OCC(=O)Nn2cnc3ccccc32)cc1 | inactive |

| SMILES | Potency |
| --- | --- |
| C[N+]1(CC(O)COc2ccccc2)CCN(C(=O)c2ccc([N+](=O)[O-])cc2)CC1 (configuration not stated) | inactive |
| COC(=O)c1ccc(NC(=O)CSc2nncn2-c2cccnc2)cc1 | inactive |
| Cc1noc(C)c1NC(=O)Nc1cccc2c1O[C@H](CN(C)S(=O)(=O)c1c(C)noc1C)[C@@H](C)CN([C@H](C)CO)C2=O | inactive |
| CCc1cccc(NC(=O)CCC(=O)O)c1 | inactive |
| COc1ccc(Cc2nnc(NC(=O)c3ccc(OC)cc3OC)s2)cc1 | inactive |
| CC(C)c1nc(SCC(=O)NC(=O)NC(C)(C)C)n[nH]1 | inactive |
| Cc1ccc(CNC(=O)CC2Sc3ccccc3NC2=O)cc1 (configuration not stated) | inactive |
| CCC(c1nnnn1Cc1ccco1)N(CCc1ccccc1)Cc1cc2cccc(C)c2[nH]c1=O (configuration not stated) | 29.1 µM (active) |
| COc1ccccc1OCC(=O)OCc1cc(-c2ccco2)on1 | inactive |
| O=C(Nc1ncccc1O)c1ccc(S(=O)(=O)N2CCCC2)cc1 | 18.4 µM (active) |
| CCOC(=O)CSc1nc2c(c(=O)n(C)c(=O)n2C)n1Cc1ccccc1F | inactive |
| CSc1nc2nc3c(c(=O)n2[nH]1)CCC3 | inactive |
| COc1cc(CCC(=O)OCC(=O)Nc2cccc(S(N)(=O)=O)c2)cc(OC)c1OC | inactive |
| COc1ccc(OC)c(/C(C)=N\NC(=O)c2cc3cc(Cl)ccc3n2C)c1 | 4.61 µM (active) |
| CN(Cc1ccccc1)C(=O)CCNC(=O)Cn1cnc2ccccc2c1=O | inactive |
| O=C1CC(N2CCN(c3ccc(F)cc3)CC2)C(=O)N1c1ccccc1 (configuration not stated) | inactive |
| COc1cc(NC(=O)N2CCOCC2)cc(OC)c1 | inactive |
| C/C(CC(=O)Nc1ccc(C)cc1C)=N\NC(=O)C(C)C | inactive |
| O=C(Nc1ccc2c(c1)OCCO2)c1ccoc1 | inactive |
| CCCCCCC1(C)NC(c2ccc3c(c2)OCO3)=CC(c2ccccc2O)N1 (configuration not stated) | 15.8 µM (active) |
| COc1ccccc1NC(=O)[C@H](COCc1ccccc1)NC(=O)OC(C)(C)C | 18.4 µM (active) |
| COc1ccc(-c2cn(-c3ccc(C)cc3)c(=O)n2CC(=O)Nc2ccc(OC)c(OC)c2)cc1 | inactive |

| SMILES | Potency |
| --- | --- |
| CCC(Oc1ccccc1)C(=O)NCc1cccnc1 (configuration not stated) | inactive |
| O=C(NCc1cccs1)C1CCN(S(=O)(=O)c2ccc(Cl)cc2)CC1 | inactive |
| O=C(OCCN1C(=O)c2ccccc2C1=O)Oc1ccccc1 | inactive |
| O=C1/C(=C/c2coc3ccc(O)cc3c2=O)SC(=S)N1c1ccccc1 | 16.4 µM (active) |
| Cc1csc2nc(O)c(C(=O)NCCN3CCOCC3)c(=O)n12 | inactive |
| CC(=O)c1nn(-c2ccc(C)cc2)cc1C(=O)c1cccc(Br)c1 | inactive |
| C[C@H](NC(=O)OC(C)(C)C)c1nnc(SCC(=O)Nc2ccc(Br)cc2)o1 | inactive |
| COC(C[C@@H]1O[C@@H]1C(=O)[C@H](C)OCc1ccccc1)OC | inactive |
| Cc1ccc(S(=O)(=O)N(Cc2ccc(Cl)cc2)c2ccccc2C(=O)NCc2cccnc2)cc1 | 23.1 µM (active) |
| COc1ccc(C(=O)N(Cc2ccc(N(C)C)cc2)C2CCS(=O)(=O)C2)cc1 (configuration not stated) | inactive |
| Cc1cccc2c3c(ccc12)C1=C(C(=O)C3=O)C(C)CO1 (configuration not stated) | inactive |
| O=C(NCCCc1ccccc1)c1cc(COc2c(F)cccc2F)on1 | inactive |
| C[C@H](NC(=O)c1nc[nH]c1C(=O)NCC(=O)OC(C)(C)C)c1ccccc1 | inactive |
| COc1ccc(/C=N/OCC(=O)N(Cc2ccccc2)c2ccccc2C(=O)O)cc1 | inactive |
| CCc1nnc(NC(=O)c2cc(S(=O)(=O)N3CCN(CC)CC3)ccc2Cl)s1 | inactive |
| CCO[C@H]1OC(C(=O)N2CCCCCCC2)=C[C@@H](c2ccc(C(F)(F)F)cc2)[C@@H]1CCCO | 20.6 µM (active) |
| Cc1ccc(OCC(=O)N2CCN(S(=O)(=O)c3ccc(Cl)s3)CC2)cc1C | inactive |
| COc1cccc2c(C)c(C(=O)O)[nH]c12 | inactive |
| O=c1c(CCc2ccccc2)nc2cnc(N3CCNCC3)nc2n1Cc1cccs1 | inactive |
| CC(NCCc1ccc(S(N)(=O)=O)cc1)C(=O)NCc1ccccc1 (configuration not stated) | inactive |
| S=c1[nH]nc(-c2cccs2)n1/N=C/c1cccs1 | inactive |
| O=C(Nc1ccccc1N1CCCCC1)c1cccc(F)c1 | inactive |

| SMILES | Potency |
| --- | --- |
| CCc1nnc(NS(=O)(=O)c2ccc(NC(=S)NC(=O)/C=C/c3cccs3)cc2)s1 | inactive |
| COc1ccc(NC(=O)Nc2ccc3c(c2)C(=O)N([C@H](C)CO)C[C@H](C)[C@@H](CN(C)C(=O)Nc2ccc4c(c2)OCO4)O3)cc1 | inactive |
| O=c1c(F)cn(C2CCCO2)c(=O)n1Cc1ccccc1Cl (configuration not stated) | inactive |
| O=C(CN1CCN(C(=O)c2ccco2)CC1)Nc1ccc(Cl)c(C(F)(F)F)c1 | 16.4 µM (active) |
| CC(=O)c1c(OCC(=O)N(C)C2CCCCC2)ccc2c(C)cc(=O)oc12 | inactive |
| CCc1cccc(-n2nnc(-c3nsc(NC(=O)c4ccc(C)cc4)n3)c2C)c1 | 8.2 µM (active) |
| CCCC(=O)Nc1c(O)c2ccccc2[nH]c1=O | inactive |
| Cc1cc(C)cc(NC(=S)NCCCN2CCOCC2)c1 | inactive |
| COc1ccc(/C=C/CN2CCN(Cc3ccc(C)cc3)C(CCO)C2)cc1 (configuration not stated) | inactive |
| CC1(C)C(C=C(Cl)Cl)C1C(=O)NC(O)C(=O)c1ccccc1 (configuration not stated) | inactive |
| COC(=O)c1ccc(NC(=O)CSc2nnc(C3CC3)n2C)cc1 | inactive |
| COc1ccc(C(=O)Nc2ccc(NC(=O)C(C)C)nc2)cc1 | inactive |
| C=CCNC(=O)COC(=O)c1ccccc1C(=O)N(C)C1CCCCC1 | inactive |
| CCOc1ccc(C(CC(=O)O)NC(=O)Cc2ccccc2)cc1OC (configuration not stated) | inactive |
| COC(=O)Cc1csc(Nc2c(C)n(C)n(-c3ccccc3)c2=O)n1 | inactive |
| CCn1c(CC(=O)Nc2ccccc2)nnc1SCC(=O)N1CCOCC1 | inactive |
| CN1CCc2c(sc3c2c(NCc2ccco2)nc2nnnn23)C1 | 18.4 µM (active) |
| C=CCn1c(CNC(=O)c2ccco2)nnc1SCC(=O)c1ccc(OC)cc1 | inactive |
| C=CCN(C(=O)Nc1ccc2c(c1)nc(C)n2C)c1ccccc1 | inactive |
